Results reported in PubChem BioAssay AID1159506 (National Center for Advancing Translational Sciences (NCATS), 2015).
The full ranking holds about 59,000 sequences; the median of the read-out is about -0.00055, and the lowest 2% start at about -2. Many of the other results were omitted from the sample, so the lowest values are more common in it than they were.

Test: Identification of proteins required for the processing of the EWS-FLI1 nascent transcript;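 note: robust z of luciferase light less the median z of siRNAs with the same seed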
Conditions: TC32 Ewing sarcoma NR0B1-luc vs CMV-luc (EWS-FLI1 target promoter against control promoter), 48 h; screened at 20 nM (by protocol)
Outline: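 TC32 Ewing sarcoma cells carrying NR0B1-promoter or CMV-promoter luciferase reporters were reverse-transfected with single siRNAs at 20 nM, three per gene genome-wide. Luminescence was read after 48 h and normalized to non-targeting controls.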

Row | Sequence | seed-corrected z-score
1 | UGCGUUUUUAAGCAUGUGC against RPL17 | -2.46
2 | UUCUGCUUCAUGUUGAGCC against RECQL4 | -0.111
3 | UAGGUGUUGAUGAUCUCCC against XAB2 | -2.44
4 | AAACGAAACAUGACGACAC against RSG1 | -0.0435
5 | UAAUCCGUAAAUUCGAUAC against RNF139 | 0.709
6 | ACUCUUAUCAGGCACAUCC against IMPAD1 | -0.93
7 | UUCACUGUCAGUCCGAUGG against COPZ1 | -3.71
8 | UGUUCAAUCUUGGAGCUGG against LRRC8E | 1.15
9 | UAUUUUGCAAUAUCUUCUC against SLU7 | -0.229
10 | UUCGGUACACUCAUACGGC against ZNF300 | 0.363
11 | UUUUAGAAAGUUCAUGUCC against CD69 | 0.737
12 | UAGGAUGGAACAUCAAUCU against WASH5P | -2.88
13 | UUCGUUACAGAACUGACCG against YEATS2 | -0.228
14 | UAUCUGGUAUGCUACGUCC against CCDC7 | 0.683
15 | UGAAUGUCAAUGUCGUAUG against PCDHB1 | -0.133
16 | AUUUUGAACAUGUUUGCUG against NAPA | 0.31
17 | UUCCAGUAUGCUGAUUUCC against SLC8B1 | -2.95
18 | AUCCGGAACCUGUAGAUCG against CCDC130 | -0.0498
19 | UGUUGUUCUUGACUGACUG against SNRPD2P1 | -4.32
20 | UUGGGCUUCUUCCUAAUGC against SLC16A3 | -0.147
21 | AUACUGCCGAUAUAUCAGC against AP4S1 | -0.442
22 | AACGGAACCUGUGAGAUCC against LARS2 | -0.262
23 | UUCGAUUGAAAGAAGGCCU against MYOZ1 | -0.336

Row | Sequence | seed-corrected z-score
24 | AUAGGUCUGACUCAGCUGC against CCDC155 | -2.23
25 | AUCUUUCGAACUACAAUUG against PSME4 | 1.14
26 | UCCUGCUUCAUAUCUUCUG against C19orf66 | -3.54
27 | UUUGGAGACAACAAGGUCG against SYN3 | -0.442
28 | UAUUCUGUAGGCUCAAAAC against KRTAP4-11 | -3.43
29 | UCUCGAUUUAGCUUAGGCC against SKP2 | -0.249
30 | UGUACAAUGAGGAAGCUUC against LOC728903 | -0.125
31 | ACUUUUUACCUCCUCAUUC against OR4E2 | 1.72
32 | UCCCGUUCAAUCUCCCACC against RNF113B | -0.595
33 | UUGUAUUCCCUUGUGGUCC against KHDRBS1 | -2.93
34 | AAGUUUAUGGACAAUUUCC against SMYD5 | 0.313
35 | UAUGUCUUCACGCAGCCGC against PI4KAP2 | -1.12
36 | AAGUCGAUCCAUAACAAUC against AK9 | 0.17
37 | UGACGGAUCAGUCUUAGCC against ATP5O | -0.31
38 | AUAGCGAUUAUUCUCACAG against PDHA1 | 0.0331
39 | AAACUUGCGAUCUCAUAUG against FBXW12 | -0.183
40 | UCUGGAUCAAAGGGUGUUG against TMEM134 | -4.42
41 | UGAGAGAUAAUUUUGGGAG against SPDYC | -12.8
42 | UUGUAGACCAUGUUGGAGC against POLE | -0.71
43 | UCUAUUACUUUCACAAUGC against KDM6A | -0.344
44 | UCACAAAACACUUUGCCGU against LIMD1 | 0.194
45 | UGAAGGGAUAGUUUCUCUG against FZD10-AS1 | -0.829
46 | UAUAUCACCAUAUAAUCAC against ADRA2B | -0.259

Row | Sequence | seed-corrected z-score
47 | UUUAAGCAACCGUCGUUGG against RPS23P8 | -9.97
48 | UUCCUUGGGCCCUAUAUGU against FAM168A | -0.129
49 | UAGCUUGAUAAUAACCAGC against EMC8 | 0.529
50 | UAAUAUUACCUUUAUGUUG against TBC1D3P2 | 2.12
51 | UUCAAUGCAUACAUAGAGC against ZNF585A | 0.552
52 | UUGUAUUCCACAGAAGUAA against SLC25A41 | 0.115
53 | UGGAGAGUAUGGGUAGUCG against CDC34 | -1.87
54 | AAGUUUAGCAAAGACCUGC against VPS39 | -2.66
55 | UGUCCAUAAACAGUAAAGG against ZNF30 | -2.51
56 | UUUGCUAUCAGGGAACAUC against SPRR2B | -0.452
57 | AAAGCGAGCACUGCGGAUC against CCDC102A | -0.304
58 | AAAUCGUUCAAUUACAUCC against ADAM17 | 0.501
59 | UUGUGCACCACGAGCAUGG against B3GNT7 | -1.07
60 | UUCGAUAGAAUUUGAAAGC against SUGP2 | -2.02
61 | UUCAUUCUCUGCAAAAUCC against NSMCE1 | -0.305
62 | UUAGGGACGAUGUCCACGG against RSPH6A | -0.977
63 | AAACGGUCCAGGUAAUUCA against CCND2 | -1.57
64 | UCCUGGAGCAUAUCCGAGC against TMPRSS5 | 0.289
65 | UUCAAUGCAAGCAAGCUUG against OR4L1 | 0.45
66 | UAUGCGCUUUGAGACUAGC against ZNF236 | -0.344
67 | UUUCAUCUCCAUCCGGUAG against JPH3 | -0.755
68 | AUAGAAAACACCAAGAUUA against TMEM63A | 0.279
69 | AAGGUGGUAGGCACUUUGG against MAVS | -2.67

Row | Sequence | seed-corrected z-score
70 | UCAGUUCUUGCAGUGCACC against FAM212B | -0.229
71 | UAUUGUUCUUGUCCUUUUG against TERF1 | -0.319
72 | UUAAGUUGAUCUGUACUGC against FAM117B | -0.0872
73 | UAACUGAUCAGACCACAAC against TUBA1A | 0.266
74 | AUAAGAACAACAAAUACAC against C2CD4A | 0.789
75 | UAACUAGUUUUCUUGUCCC against CARD6 | 0.329
76 | UGAAAUAUCUCCAGGAUCU against EFCAB12 | 0.249
77 | UCAUAGUUUAGUUCUCGAG against BBS9 | 0.745
78 | UGUGGUUCCAAGGCACGUC against CCER2 | -2.12
79 | UAUUCCCUAAUAAAGCAGG against ZMYM5 | 0.289
80 | AACACGUUGCCUGUCUUUC against NUTM2A-AS1 | 0.413
81 | UCAAUUACACCCUCAUUUG against SRSF6 | -2.18
82 | UUUCUUCACGUGGAUAGCC against GABRG2 | 0.574
83 | AAGCAUAAAAGGUUCCUGU against IRF4 | 0.397
84 | AAAAAUAUCUGUGAUUCUG against WNK1 | 0.399
85 | UGCACGAUCCGUUUGCUUC against RNASE11 | -0.108
86 | UCGUGCUACACCAUGAGUC against CTTNBP2 | 0.0923
87 | UCCUUGACCAGAAAUCUCA against TRIM31 | -0.472
88 | UGGUCAAUCUGUUCAAUGG against C16orf70 | -13.9
89 | UGUUCUAUUUCACUUACUC against ZBTB26 | -0.568
90 | AAAGGUAGAAAGAAGGACU against ZDHHC8P1 | -0.722
91 | UCAAUUUUGAGUCCAUUGG against ANKRD46 | 0.911
92 | UUUCCUGCACCCAUAAGUC against C11orf58 | -0.0639

Row | Sequence | seed-corrected z-score
93 | UCAUGUGGCAUUUCUGGGA against LOC642852 | -2.43
94 | AAAGCAAAUAGUAUGGUUC against ATG5 | 0.522
95 | UGAAUUUCUCGAAUCUGUG against SF3B1 | -4.69
96 | UGAUGGUAGAGUUCCAGUG against MYBL2 | -0.637
97 | UAGAGGACCUUCAUGUUGU against THY1 | 0.624
98 | UUGGAUUGGCGCUAUGUUC against ANKRD20A18P | -0.888
99 | UGGUGAUUCAGAUAGCUGG against ARHGAP11A | -0.84
100 | UCCAUAACCUGUUCUACGC against NFU1 | 0.244
101 | UGUGUUUAACCAGAGAUCC against RXRG | 0.625
102 | UGACAUACCAGAGGAAGUG against PLEKHH1 | -0.0437
103 | UCAUGUAAUCUAGCGAUCG against ENTHD1 | 0.768
104 | UGAAAUGCUAAUGCGUGGG against RBM33 | 0.224
105 | UCUGGUAUCAGAAAGUUCG against BBS7 | -0.128
106 | UCCUCUUCGAAUGUUGUCG against TSPAN15 | -0.886
107 | UGGGUGAUAAGAAAAACAG against CD40LG | -0.837
108 | UUUGUUCCUUUUCGAGUUC against CCDC127 | 2.99
109 | UCAAAUUCGUCCUGGGUCC against UGT1A5 | -1.44
110 | AGUGUGACAAGAACGUGCC against MYL6P5 | -0.946
111 | AAACGAUCCAUAUAGUCCG against MIER3 | 0.02
112 | UGUCUUUGUAGGCAGCUGG against CLDN14 | -2.18
113 | UACAGGCUAAAUACACUCC against ANAPC13 | -2.73
114 | UAGGCGAUGAAGAGCGUGC against MC1R | 0.184
115 | UGAGUUUCCAGGCUAUCAC against CCDC122 | -2.99

Row | Sequence | seed-corrected z-score
116 | UGUUUUACAAGCAAUGUCC against TEX19 | -2.08
117 | AGACUGAGCAGUAGGACUC against SLC35E4 | -2.41
118 | UUACUUAGUCUUGUGGUGG against HIST1H2AJ | 0.917
119 | AACGGAAAUGCUGACAUCG against EPRS | -0.386
120 | UAAGUGGAAAUCCUCGGGC against WBP2NL | 1.46
121 | AAAUGUACCAAUACGUAGU against TMEM107 | -2.13
122 | UAAGUAGACGUGCAGAUCA against MFSD6L | 0.136
123 | UUCGUUGCAAAUCCCAUGC against SPTLC2 | -3.22
124 | UUUGGUGACUGGACCGUUC against TRIM24 | -0.553
125 | UUCAGGGCAUUUAAAGGGC against ZNF629 | -0.898
126 | UUUUCGAGGACAUUGACUG against FMN1 | 0.159
127 | AAGGGCAAAGGAGUGAGGC against LOC100289495 | -0.199
128 | UAAGCGGUUCAUGCUGUGG against CPA5 | -0.872
129 | AUCUCAUAAAAGAUCAUCC against NUTM1 | -0.0209
130 | AUAGCUGCAGGAUCUAAGC against POLR3A | -3.95
131 | UCAGCUAACAAAGAGUCGC against STAG3 | 0.617
132 | UCUAGAUCACCAAACAUCA against OR1N1 | 0.571
133 | UUUUUGGUCACCGGUUGCC against GRK5 | -0.48
